Common to all, as to assay: DAPPL (digital affinity profiling via proximity ligation, sequencing); 10 mM Tris-HCl pH 7.5, 50 mM NaCl, 1 mM DTT, 4% glycerol, room temperature, 30 min; GST-TFs on glutathione beads, 16-mer random dsDNA library, 0.1% formaldehyde crosslink after washing; high values mean tight binding
What all share (settings): protein: recombinant; tags: N-terminal GST; dsDNA, one strand shown

One experiment deals with T1, ERF (Homo sapiens, UniProt P50548 1-548).
T1 sequence: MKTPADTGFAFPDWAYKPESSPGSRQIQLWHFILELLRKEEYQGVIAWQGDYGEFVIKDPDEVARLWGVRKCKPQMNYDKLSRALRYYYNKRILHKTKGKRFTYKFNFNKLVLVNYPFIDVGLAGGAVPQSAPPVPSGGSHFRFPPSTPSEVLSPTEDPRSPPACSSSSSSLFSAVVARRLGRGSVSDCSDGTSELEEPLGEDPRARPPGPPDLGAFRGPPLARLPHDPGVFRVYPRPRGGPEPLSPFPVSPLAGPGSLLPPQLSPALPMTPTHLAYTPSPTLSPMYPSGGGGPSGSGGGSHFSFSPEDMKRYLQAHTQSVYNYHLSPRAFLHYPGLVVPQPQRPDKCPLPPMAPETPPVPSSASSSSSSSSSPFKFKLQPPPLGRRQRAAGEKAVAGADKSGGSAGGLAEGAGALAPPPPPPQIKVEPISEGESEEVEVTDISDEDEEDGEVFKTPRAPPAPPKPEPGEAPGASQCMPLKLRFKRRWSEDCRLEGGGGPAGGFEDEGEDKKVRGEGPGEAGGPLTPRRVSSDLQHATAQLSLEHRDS
The essentials:
(§1)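 In yeast, human transcription factors were expressed with a GST fusion, then pulled down on glutathione beads and given DNA barcodes. Pooled with a tag-only sample, they were exposed to 200 nmole of a 16-mer random double-stranded DNA library (Tris/NaCl/DTT/glycerol buffer, room temperature, 30 min), washed, crosslinked with 0.1% formaldehyde, proximity-ligated using BsaI/T4 ligase for 1 h at 37 °C, PCR-amplified and read on an Illumina NextSeq500. Each hexamer's frequency of reads for a factor, divided by the matching frequency for the tag-only sample, gives the binding signal.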

The target of the next experiment is ETV6 (Homo sapiens, UniProt P41212 1-452). Put shortly:
as §1

In a further experiment the target is T2, ETV3L (Homo sapiens, UniProt Q6ZN32 1-361).
T2 sequence: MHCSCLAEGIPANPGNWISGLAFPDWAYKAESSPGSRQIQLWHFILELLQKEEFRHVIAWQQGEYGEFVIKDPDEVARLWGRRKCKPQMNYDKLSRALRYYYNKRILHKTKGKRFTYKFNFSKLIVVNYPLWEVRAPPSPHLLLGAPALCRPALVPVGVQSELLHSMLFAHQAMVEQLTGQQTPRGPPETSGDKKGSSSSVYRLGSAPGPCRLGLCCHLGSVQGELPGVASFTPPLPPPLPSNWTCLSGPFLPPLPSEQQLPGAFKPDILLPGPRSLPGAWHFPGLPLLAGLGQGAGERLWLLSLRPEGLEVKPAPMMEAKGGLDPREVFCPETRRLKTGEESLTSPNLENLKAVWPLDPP
Put shortly:
as §1

The next experiment has as its target T3, ETS2 (Homo sapiens, UniProt P15036 1-469).
T3 sequence: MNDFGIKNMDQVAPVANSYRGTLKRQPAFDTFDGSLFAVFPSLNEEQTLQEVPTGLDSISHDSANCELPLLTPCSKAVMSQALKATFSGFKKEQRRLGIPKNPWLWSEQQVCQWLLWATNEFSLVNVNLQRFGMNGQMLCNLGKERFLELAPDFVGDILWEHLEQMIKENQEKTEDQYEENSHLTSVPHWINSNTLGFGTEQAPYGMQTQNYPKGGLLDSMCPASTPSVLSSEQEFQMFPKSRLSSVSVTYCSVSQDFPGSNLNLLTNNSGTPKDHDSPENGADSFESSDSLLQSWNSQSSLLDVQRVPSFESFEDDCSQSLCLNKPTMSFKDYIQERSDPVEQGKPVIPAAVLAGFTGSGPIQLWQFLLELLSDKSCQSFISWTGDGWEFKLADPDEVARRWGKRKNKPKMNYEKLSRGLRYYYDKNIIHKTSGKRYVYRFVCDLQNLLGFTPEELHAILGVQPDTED
Put shortly: as §1

Another experiment addresses T4, ELF5 (Homo sapiens, UniProt Q9UKW6-2 1-255).
T4 sequence: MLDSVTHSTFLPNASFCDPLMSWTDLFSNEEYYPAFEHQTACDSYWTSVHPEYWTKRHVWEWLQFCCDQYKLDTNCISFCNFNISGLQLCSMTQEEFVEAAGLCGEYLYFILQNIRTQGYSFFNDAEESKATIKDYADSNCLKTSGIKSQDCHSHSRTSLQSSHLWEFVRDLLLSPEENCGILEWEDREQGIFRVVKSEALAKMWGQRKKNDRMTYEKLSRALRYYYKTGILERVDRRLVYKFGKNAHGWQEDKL
Put shortly:
as §1

The target of another experiment is T5, ETV3 (Homo sapiens, UniProt P41162-2 1-143).
T5 sequence: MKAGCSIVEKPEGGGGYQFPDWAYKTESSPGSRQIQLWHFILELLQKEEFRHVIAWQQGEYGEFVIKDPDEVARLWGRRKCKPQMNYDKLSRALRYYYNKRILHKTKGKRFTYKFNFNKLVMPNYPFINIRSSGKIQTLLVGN
The essentials: as §1

The target of the next experiment is T6, SPDEF (Homo sapiens, UniProt O95238 1-335).
T6 sequence: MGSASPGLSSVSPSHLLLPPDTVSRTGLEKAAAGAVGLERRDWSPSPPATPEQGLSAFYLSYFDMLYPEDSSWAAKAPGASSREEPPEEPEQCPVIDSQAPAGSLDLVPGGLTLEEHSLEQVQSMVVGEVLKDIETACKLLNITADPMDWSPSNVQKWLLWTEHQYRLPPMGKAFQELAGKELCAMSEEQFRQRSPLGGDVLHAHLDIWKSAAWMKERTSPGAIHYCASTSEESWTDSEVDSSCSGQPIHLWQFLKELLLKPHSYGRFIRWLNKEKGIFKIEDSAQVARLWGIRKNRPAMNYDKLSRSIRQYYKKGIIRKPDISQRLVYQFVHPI
The essentials: as §1

A further experiment concerns the target T7, ETV7 (Homo sapiens, UniProt Q9Y603 1-341).
T7 sequence: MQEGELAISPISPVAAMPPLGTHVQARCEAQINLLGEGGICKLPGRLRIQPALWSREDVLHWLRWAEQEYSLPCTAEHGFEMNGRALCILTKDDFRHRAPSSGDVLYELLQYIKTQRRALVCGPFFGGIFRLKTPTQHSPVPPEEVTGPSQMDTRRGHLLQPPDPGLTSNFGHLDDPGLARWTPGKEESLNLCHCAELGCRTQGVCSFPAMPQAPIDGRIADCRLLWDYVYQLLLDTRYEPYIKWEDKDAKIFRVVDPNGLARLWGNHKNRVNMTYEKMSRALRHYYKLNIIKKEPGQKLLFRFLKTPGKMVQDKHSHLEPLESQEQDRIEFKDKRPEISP
The essentials:
as §1

Sequence of ETV6 (P41212 whole entry): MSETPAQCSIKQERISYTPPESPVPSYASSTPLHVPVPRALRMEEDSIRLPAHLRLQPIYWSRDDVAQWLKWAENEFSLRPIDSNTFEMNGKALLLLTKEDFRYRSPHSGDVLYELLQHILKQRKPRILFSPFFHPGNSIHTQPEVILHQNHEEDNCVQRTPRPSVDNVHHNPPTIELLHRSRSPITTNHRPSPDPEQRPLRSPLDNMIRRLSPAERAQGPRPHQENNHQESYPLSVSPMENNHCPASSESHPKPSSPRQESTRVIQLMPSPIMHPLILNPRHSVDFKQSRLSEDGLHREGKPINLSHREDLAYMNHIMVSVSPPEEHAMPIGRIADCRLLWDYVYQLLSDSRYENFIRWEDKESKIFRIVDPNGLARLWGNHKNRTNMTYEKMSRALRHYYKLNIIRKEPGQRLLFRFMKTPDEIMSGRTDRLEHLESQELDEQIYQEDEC

On to TGAGCT, for which the binding signal with ERF was 1.05 fold enrichment (6-mer frequency, TF over GST control); with ETV6 it was 1.05 fold enrichment (6-mer frequency, TF over GST control).
TAAGCG: the binding signal with ETV3L is 1.03 fold enrichment (6-mer frequency, TF over GST control); with ETS2, 1.05 fold enrichment (6-mer frequency, TF over GST control); in the experiment with ELF5 it was 1.01 fold enrichment (6-mer frequency, TF over GST control); with ETV3, 1.05 fold enrichment (6-mer frequency, TF over GST control); in the experiment with ETV6 it was 1.01 fold enrichment (6-mer frequency, TF over GST control).
As to TGTGAC, the binding signal with ETV3L is 1.22 fold enrichment (6-mer frequency, TF over GST control); with ETS2, 1.14 fold enrichment (6-mer frequency, TF over GST control); in the experiment with SPDEF, 1.2 fold enrichment (6-mer frequency, TF over GST control); with ETV7, 1.12 fold enrichment (6-mer frequency, TF over GST control); in the experiment with ELF5, 1.1 fold enrichment (6-mer frequency, TF over GST control); in the experiment with ETV3, 1.17 fold enrichment (6-mer frequency, TF over GST control). Further, the binding signal in the experiment with ETV6 was 1.07 fold enrichment (6-mer frequency, TF over GST control).
With ATAGGT, the binding signal with ETV3L is 1.05 fold enrichment (6-mer frequency, TF over GST control); in the experiment with SPDEF, 1.05 fold enrichment (6-mer frequency, TF over GST control); with ETV7 it was 1.17 fold enrichment (6-mer frequency, TF over GST control); with ETV3, 1.06 fold enrichment (6-mer frequency, TF over GST control).
Turning to TCATGA, the binding signal is 1.03 fold enrichment (6-mer frequency, TF over GST control) with ETV3L; 1.04 fold enrichment (6-mer frequency, TF over GST control) with ETS2; 1 fold enrichment (6-mer frequency, TF over GST control) in the experiment with ETV7; 1.05 fold enrichment (6-mer frequency, TF over GST control) in the experiment with ELF5; 1.06 fold enrichment (6-mer frequency, TF over GST control) in the experiment with ETV3.
In the case of CAAGGT, the binding signal with ETV3L is 1.12 fold enrichment (6-mer frequency, TF over GST control); in the experiment with ETS2, 1.11 fold enrichment (6-mer frequency, TF over GST control); with SPDEF, 1.03 fold enrichment (6-mer frequency, TF over GST control); with ETV7, 1.1 fold enrichment (6-mer frequency, TF over GST control); with ETV3 it was 1.02 fold enrichment (6-mer frequency, TF over GST control); in the experiment with ETV6, 1.01 fold enrichment (6-mer frequency, TF over GST control).
Consider ACACCA, for which the binding signal was 1.04 fold enrichment (6-mer frequency, TF over GST control) with ETV3L; 1.01 fold enrichment (6-mer frequency, TF over GST control) in the experiment with ELF5; 1.02 fold enrichment (6-mer frequency, TF over GST control) in the experiment with ETV3.
Turning to CTAGGC, the binding signal in the experiment with ETV3L was 1.07 fold enrichment (6-mer frequency, TF over GST control); with ETS2 it was 1.01 fold enrichment (6-mer frequency, TF over GST control); in the experiment with SPDEF, 1 fold enrichment (6-mer frequency, TF over GST control); with ETV7, 1.2 fold enrichment (6-mer frequency, TF over GST control); with ELF5, 1.04 fold enrichment (6-mer frequency, TF over GST control); in the experiment with ETV3 it was 1.09 fold enrichment (6-mer frequency, TF over GST control). In addition, the binding signal in the experiment with ETV6 was 1.06 fold enrichment (6-mer frequency, TF over GST control).
In the case of AGCATC, the binding signal in the experiment with ETV3L was 1.02 fold enrichment (6-mer frequency, TF over GST control); in the experiment with ETS2, 1.09 fold enrichment (6-mer frequency, TF over GST control); with SPDEF, 1.27 fold enrichment (6-mer frequency, TF over GST control); in the experiment with ELF5 it was 1.08 fold enrichment (6-mer frequency, TF over GST control); in the experiment with ETV3, 1.07 fold enrichment (6-mer frequency, TF over GST control); in the experiment with ETV6, 1.03 fold enrichment (6-mer frequency, TF over GST control).
With TCATAA, the binding signal was 1 fold enrichment (6-mer frequency, TF over GST control) in the experiment with ETV3L; 1.01 fold enrichment (6-mer frequency, TF over GST control) with ETS2; 1.01 fold enrichment (6-mer frequency, TF over GST control) with SPDEF; 1.02 fold enrichment (6-mer frequency, TF over GST control) in the experiment with ELF5.
On to TAGTCC, for which the binding signal with ETV3L is 1.12 fold enrichment (6-mer frequency, TF over GST control); with ETS2, 1.06 fold enrichment (6-mer frequency, TF over GST control); in the experiment with SPDEF, 1.2 fold enrichment (6-mer frequency, TF over GST control); with ETV7 it was 1.13 fold enrichment (6-mer frequency, TF over GST control); with ELF5 it was 1.06 fold enrichment (6-mer frequency, TF over GST control); with ETV6, 1.14 fold enrichment (6-mer frequency, TF over GST control).
As to AAGGCT, the binding signal in the experiment with ETV3L is 1.02 fold enrichment (6-mer frequency, TF over GST control); in the experiment with SPDEF, 1.04 fold enrichment (6-mer frequency, TF over GST control); with ETV7 it was 1.06 fold enrichment (6-mer frequency, TF over GST control); with ELF5, 1.06 fold enrichment (6-mer frequency, TF over GST control); with ETV3 it was 1.04 fold enrichment (6-mer frequency, TF over GST control); with ETV6 it was 1.02 fold enrichment (6-mer frequency, TF over GST control).
Regarding AAAAGT, the binding signal is 1.08 fold enrichment (6-mer frequency, TF over GST control) with ETV3L; 1.07 fold enrichment (6-mer frequency, TF over GST control) with ETS2; 1.12 fold enrichment (6-mer frequency, TF over GST control) with SPDEF; 1.16 fold enrichment (6-mer frequency, TF over GST control) with ETV7; 1.08 fold enrichment (6-mer frequency, TF over GST control) in the experiment with ELF5; 1.07 fold enrichment (6-mer frequency, TF over GST control) with ETV3. Further, the binding signal with ETV6 was 1.06 fold enrichment (6-mer frequency, TF over GST control).
As for AGACCT, the binding signal with ETV3L was 1.07 fold enrichment (6-mer frequency, TF over GST control); with ETS2 it was 1.01 fold enrichment (6-mer frequency, TF over GST control); in the experiment with ELF5 it was 1.05 fold enrichment (6-mer frequency, TF over GST control); in the experiment with ETV6, 1.11 fold enrichment (6-mer frequency, TF over GST control).
Turning to GAATAT, the binding signal with ETV3L is 1.05 fold enrichment (6-mer frequency, TF over GST control); in the experiment with ETS2 it was 1.05 fold enrichment (6-mer frequency, TF over GST control); with SPDEF, 1.02 fold enrichment (6-mer frequency, TF over GST control); with ETV7, 1.1 fold enrichment (6-mer frequency, TF over GST control); in the experiment with ELF5 it was 1.12 fold enrichment (6-mer frequency, TF over GST control); with ETV3, 1.12 fold enrichment (6-mer frequency, TF over GST control). The binding signal with ETV6 was 1.07 fold enrichment (6-mer frequency, TF over GST control).
